The structures appear in SMILES notation. Out of some 160,000 compounds screened, about 240 (0.15%) were called active. Many of the other results were omitted from the sample, so actives are more common in it than they were. Unmarked numbers belong to inactive results. No stated cut-off is given here; in the data, active means inhibition above about 40%; inactive means the rest.

Sequence of Cyclic GMP-AMP synthase (Mus musculus) (Q8C6L5 whole entry, looked up): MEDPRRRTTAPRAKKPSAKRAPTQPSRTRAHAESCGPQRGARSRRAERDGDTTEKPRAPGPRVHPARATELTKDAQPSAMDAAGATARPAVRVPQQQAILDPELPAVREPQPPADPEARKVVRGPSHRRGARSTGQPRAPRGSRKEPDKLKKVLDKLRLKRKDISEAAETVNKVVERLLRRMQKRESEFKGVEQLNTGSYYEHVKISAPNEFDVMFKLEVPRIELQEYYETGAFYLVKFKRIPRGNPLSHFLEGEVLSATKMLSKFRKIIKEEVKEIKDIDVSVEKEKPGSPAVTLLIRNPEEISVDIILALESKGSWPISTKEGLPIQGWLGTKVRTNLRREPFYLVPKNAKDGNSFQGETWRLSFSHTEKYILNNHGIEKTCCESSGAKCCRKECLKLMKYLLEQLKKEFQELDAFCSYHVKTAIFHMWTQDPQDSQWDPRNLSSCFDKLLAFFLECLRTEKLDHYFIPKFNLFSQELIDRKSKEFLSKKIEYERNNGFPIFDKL

This assay concerns the target Cyclic GMP-AMP synthase (Mus musculus) (UniProt Q8C6L5). As to the kind of experiment: inhibition of Mus musculus cGAS, primary biochemical chemiluminescence screen (AID 1259399).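 Further: 0% = negative control wells and 100% = reference inhibitor with no enzyme activity.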 To be noted: recombinant cGAS, Kinase-Glo ATP depletion luminescence; at 12.5 µM; hits give high values. (In general: Kinase-Glo measures the ATP left after a reaction by luminescence.)
Usually inhibition stands for the change of the read-out against control, counted positive when it falls. `COc1ccc(C=C2SC(=S)NC2=O)cc1OC`: the inhibition was 28%. The value for `CCCCn1nnnc1CSc1nc(C)c(C)c(C)c1C#N` was 0.584%; that for `O=C(Nc1ccc2c(c1)OCO2)c1cc2nc(-c3ccc(F)cc3)cc(C(F)(F)F)n2n1` was -6.41%. With `CC(C)c1nnsc1C(=O)N1CCC2(CC1)C(=O)NCCN2C`, the inhibition was -8.76%. The value for `CC1c2cccn2CCN1Cc1ccc(C#N)cc1F` (centres undefined) was -13.4%; that for `CC(C)Nc1cc(N2CC(c3ccccn3)C2)ncn1` was -15.6%; that for `COc1ccc(CCN(Cc2ccc(C)o2)C(=O)CN(CCN2CCCC2)C(=O)c2ccccc2C)cc1OC` was -4.1%. The result for `Cc1ccccc1N(CCCN1C(=O)c2cccc3cccc(c23)C1=O)C(=O)c1ccc([N+](=O)[O-])cc1` reads 2.98%; that for `CCc1ccc(NC(=O)CSc2nccn3nc(-c4ccc(C)cc4)cc23)cc1`, -6.93%; that for `CN(C)c1ccc(/C=C/C=C2/SC(N)=NC2=O)cc1`, -4.74%. The value for `CC(C)CN(Cc1ccc(OS(=O)(=O)c2ccc(F)cc2)cc1)S(=O)(=O)c1ccc(Cl)cc1` was -3.83%; that for `COc1ccc(CC(=O)NNC(=O)c2cccn(Cc3ccc(F)cc3)c2=O)cc1` was -6.25%; that for `CC(Oc1ccccc1C(N)=O)c1ccccc1Cl` (centres undefined) was -1.52%.

As for `Cc1ccc(OC2(C(=O)N(C)Cc3cc(C4CC4)n[nH]3)CCNCC2)cc1`, the inhibition was -3.33%. The value for `COCc1nnc2sc(Cc3ccc4c(c3)CCCC4)nn12` was 79.1% (active); that for `CCCCn1c(SCc2nnc(C)o2)nc2sc(C)c(C)c2c1=O` was -8.28%.

As to `CCOC(=O)C1=C(C)N=c2s/c(=C\c3ccc(Cl)c(Cl)c3)c(=O)n2C1c1cccs1` (centres undefined), the inhibition is -4.71%. The result for `Cc1ccccc1N1CCn2c1nc1c2c(=O)n(CCN2CCOCC2)c(=O)n1C` reads -8.88%. On to `CCCCc1nc(N2CCN(C(=O)Cc3cccs3)CC2)c2c(C)nn(-c3ccc(F)cc3)c2n1`, for which the inhibition was -4.18%. `CC(C)(C)c1cc(=O)n2[nH]cc(-c3ccc(Cl)cc3)c2n1`: the inhibition was 40% (active). On to `O=C(Nc1ccc(-c2ccccc2)cc1)N[C@@H](Cc1ccccc1)C(=O)N1CCC(C(=O)N2CCOCC2)CC1`, for which the inhibition is 1.19%. As for `CCN1CCN(C(=O)c2ccc(CSc3nnc(-c4cccs4)n3CC)cc2)CC1`, the inhibition is -5.22%. As to `Cc1cc2c(o1)CC(C)(C)CC2NS(=O)(=O)CCc1ccccc1` (centres undefined), the inhibition is -12.8%. The result for `CCOc1ccc(C2c3[nH]c4ccccc4c3CCN2C(=O)CSC)cc1` (centres undefined) reads -3.44%.

Source of the values: PubChem BioAssay AID1259399 (Fisher Drug Discovery Resource Center, 2018).
